The values below come from PubChem BioAssay (EPA / NIEHS).

Calls of active or inactive are those of the source. Rule for the calls: active = hit-call score of the fitted dose curve at least 0.9, where 1 is the maximum; inactive = score below 0.9.

A short description of the experiment: APR_HepG2_P-H2AX_72hr: Apredica 72-hour HepG2 Assay for H2AX Phosphorylation (AID 2282916). The following applies: imaging, actives raise or lower the signal. How it is done: APR_HepG2_72hr is a cell-based, multiplexed-readout assay that uses HepG2, a human liver cell line, with measurements taken at 72 hours after chemical dosing in a 384-well plate.APR_HepG2_P-H2AX_72hr is one of 10 assay component(s) measured or calculated from the APR_HepG2_72hr assay. It is designed to make measurements of dna content, a form of viability reporter, as detected with fluorescence intensity signals by HCS Fluorescent Imaging technology.Data from the assay component APR_HepG2_P-H2AX_72hr was analyzed into 1 assay endpoint. This assay endpoint, APR_HepG2_P-H2AX_72hr, was analyzed with bidirectional fitting relative to DMSO as the negative control and baseline of activity. Using a type of viability reporter, measures of protein for gain or loss-of-signal activity can be used to understand the signaling at the pathway-level as they relate to the gene . Furthermore, this assay endpoint can be referred to as a primary readout, because this assay has produced multiple assay endpoints where this one serves a signaling function. To generalize the intended target to other relatable targets, this assay endpoint is annotated to the dna binding intended target family, where the subfamily is cellular response to DNA damage stimulus.
Cells were treated with dimethyl sulfoxide (DMSO) as a solvent control at a final concentration of 0.5% v/v or with compounds in DMSO with a resulting final DMSO concentration of 0.5% v/v. Compound treatment was done at concentrations of 0.39, 0.78, 1.56, 3.12, 6.24, 12.5, 25, 50, 100, and 200 uM in duplicate on each plate. Cells were treated with compounds for 1, 24, or 72 hr. Carbonyl […] m-chloro-phenylhydrazone (CCCP) and taxol were used as positive controls for mitochondrial function and cytoskeletal stability, respectively; DMSO served as the negative control for this experiment. Cells were fixed by the direct addition of 50 uL formaldehyde in Hank's Balanced Salt Solution (HBSS) to a final concentration of 3.7%. After incubation in the fixation medium for 30 min at room temperature (293-298 K), cells were rinsed twice with HBSS and treated with cell permeabilization buffer (16 uL of 0.5% Triton X-100) for 10 min at room temperature (293-298 K) before labeling. For mitochondrial membrane potential and mitochondrial measurements, pre-fixed cells were incubated with 50 uL of MitoTracker Red CMXRos (Invitrogen) at a concentration of 250 nM for 30 min before fixation. In the remaining cases, post-fixed cells were labeled by incubation with a multiplexed mixture of primary antibodies in HBSS for 60 min at room temperature (293-298 K) to detect immunoreactivity of c-Jun (1:500), phospho-histone H3 (1:100), phospho-histone H2A.x (1:200), p53 (1:400), alpha-tubulin (1:200) and Hoechst 33342 (2 ug/mL). Cells were labeled for multiplexed imaging on two separate plates: a) Hoechst 33342, MitoTracker Red, phospho-histone H3, and alpha-tubulin, and b) Hoechst 33342, phospho-histone H2A.x, and c-Jun. A final rinse with HBSS (50 uL) was performed before analysis. The primary and secondary antibodies for the proteins were phospho-histone H3 (rabbit anti-phospho-histone H3 and FITC-donkey anti-rabbit IgG), phospho-histone H2A.x (mouse anti-phospho-histone H2A.x and FITC-donkey anti-mouse IgG), c-Jun (rabbit anti-phospho-c-Jun and Cy3-donkey anti-rabbit IgG), p53 (sheep anti-p53 and Cy5-donkey anti-sheep IgG), alpha-tubulin (mouse anti-alpha-tubulin and Cy5-donkey anti-mouse IgG). These antibodies are available as the CellCiphr HepG2 assay kit (Millipore).Digital images of each well were captured using a Cellomics ArrayScan VTI (Thermo Scientific Cellomics) (0.8 NA objective, 0.63x optical coupler, and XF-93 filter set) at 20x magnification. The images were acquired using the autofocus feature of the ArrayScan instrument, which entails the following steps. First, the camera focuses on channel 1 (Hoechst 33342), where nuclei are identified. Second, a Z offset of 1 um is used for capturing mitochondria (MitoTracker Red). […]
On to `CC(C)O.CC(C)O.OCCN(CCO)CCO.OCCN(CCO)CCO.[Ti]`, for which the compound was called inactive. Turning to `CN(C)C(=S)S`, the AC50 is 0.242 µM (active). Consider `CC(C)(C)c1ccccc1O`, for which the compound was called inactive. The same measure, in the same setting: as for `O=C(N[C@H]1CN2CCC1CC2)c1ccc2c(c1)OCCO2`, the entry is “inactive”; as for `CCCCCCCCCCCCc1cccc(S(=O)(=O)O)c1`, “inactive”; as for `Clc1cccc(Cl)c1Cl`, “inactive”. `Oc1cc(Cl)c(Cl)cc1Cl`: the AC50 is 42.4 µM (active). `OCCN(CCO)CCO`: the result was inactive. Turning to `N#Cc1cccnc1`, the outcome was inactive. For the compound `O=C(O)C1(c2ccc3c(c2)OC[C@H](Cc2ccc(-c4ccccc4)cc2)[C@H]3O)CCCC1`, the AC50 was 106 µM (active). `Oc1c(Cl)cc(Cl)cc1Cl`: the result was inactive. `COc1ccccc1N`: the compound was classed as inactive. Consider `Clc1cccc(Cl)c1`, for which the result was inactive. The same measure, in the same setting: as for `Cc1cc(C)cc(C)c1`, the entry is “inactive”.
